The structures appear in SMILES notation. Compounds without any hit were thinned out: in the full panel of roughly 83,000, 20% have a hit.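 Percent growth is the endpoint: 0 to 100 indicates growth inhibition (40 means 60% inhibition), 0 means no net growth, and negative values indicate cell death.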 A number with no mark means an inactive call. The source made the active and inactive calls. Rule for the calls: active = growth percent below 10; inactive = the rest.

Drawing on PubChem BioAssay (NCI), this text covers growth for 7 molecules.

Test systems include NCI-H23 lung; NCI-H226 lung; NCI-H322M lung; HOP-62 NSCLC; NCI-H460 lung; HOP-92 NSCLC; NCI-H522 lung; A549/ATCC NSCLC; 786-0 renal; COLO 205 colon; DU-145 prostate; K-562 leukemia; MALME-3M melanoma; MDA-MB-231 breast; RXF 393 renal; SF-268 CNS; SF-295 CNS; SF-539 CNS; UACC-257 melanoma; M14 melanoma.
Holding throughout (experiment): NCI-60 one-dose screen, 48 h (100 = growth as untreated, 0 = no growth, -100 = all killed)
Common to all, as to conditions: 10 µM unless noted

With `COc1ccccc1S(=O)(=O)Nc1ccc2c3c(cc(CCC(=O)NCCCCNc4cccc5c4C(=O)N(C4CCC(=O)NC4=O)C5=O)cc13)C(=O)N2C` (centres undefined), the growth with NCI-H23 lung was 70.3%; in the assay on NCI-H226 lung, -0.85% (active); in the assay with NCI-H322M lung it was -3.45% (active); with HOP-62 NSCLC, 2.74% (active); with NCI-H460 lung, 97.8%; in the assay on HOP-92 NSCLC, -10.7% (active). The growth is 26.2% with NCI-H522 lung; 56.1% with A549/ATCC NSCLC; 20.4% with 786-0 renal; 2.62% (active) with COLO 205 colon; 75.9% in the assay on DU-145 prostate; 17.4% in the assay with K-562 leukemia. Besides, the growth in the assay with MALME-3M melanoma was -29% (active); with MDA-MB-231 breast, -33.3% (active); in the assay with RXF 393 renal, -14.4% (active); in the assay with SF-268 CNS, 11.9%; in the assay with SF-295 CNS, 47.6%; with SF-539 CNS, 31.3%. Also, the growth with UACC-257 melanoma is 71.7%; with M14 melanoma, 36%.

For `N#Cc1c(-c2ccccc2)nc2c(c(-c3ccccc3)nn2-c2ccccc2)c1-c1ccc(N2CCCCC2)cc1`, the growth in the assay with NCI-H23 lung was 93.9%; in the assay on NCI-H226 lung it was 89.1%; in the assay on NCI-H322M lung, 97.2%; with HOP-62 NSCLC it was 95.9%; with NCI-H460 lung, 103%; with HOP-92 NSCLC, 98.7%. The growth is 98.6% with NCI-H522 lung; 87.9% in the assay with A549/ATCC NSCLC; 98.5% in the assay on 786-0 renal; 104% with COLO 205 colon; 103% in the assay with DU-145 prostate; 92.7% with K-562 leukemia. The growth was 98.6% in the assay on MALME-3M melanoma; 97.7% in the assay with MDA-MB-231 breast; 115% in the assay on RXF 393 renal; 101% in the assay on SF-268 CNS; 97.9% with SF-295 CNS; 100% in the assay on SF-539 CNS. Moreover, the growth was 93.3% in the assay with UACC-257 melanoma and 90.8% with M14 melanoma.

On to `CCCn1c(=S)sc2c(NNC(C)=O)nc(C)nc21`, for which the growth is 99.3% in the assay on NCI-H23 lung; 97.1% in the assay with NCI-H226 lung; 101% with NCI-H322M lung; 78.3% in the assay with HOP-62 NSCLC; 101% with NCI-H460 lung; 89.4% in the assay on HOP-92 NSCLC. In addition, the growth with NCI-H522 lung was 90.9%; with A549/ATCC NSCLC, 89.1%; with 786-0 renal, 92.2%; in the assay on COLO 205 colon, 126%; in the assay on DU-145 prostate it was 134%; with K-562 leukemia it was 68.8%. Besides, the growth with MALME-3M melanoma is 101%; in the assay on MDA-MB-231 breast, 103%; in the assay with RXF 393 renal it was 98.5%; with SF-268 CNS, 111%; with SF-295 CNS it was 121%; in the assay on SF-539 CNS, 90.6%. In addition, the growth was 91.7% in the assay with UACC-257 melanoma and 108% in the assay on M14 melanoma.

Turning to `CCOC(=O)C#Cc1c(C(=O)OCC)nnn1[C@@H]1O[C@H](COC)[C@@H](OC)[C@H]1OC`, the growth was 101% in the assay with NCI-H23 lung; 82.6% in the assay with NCI-H226 lung; 92.9% in the assay with NCI-H322M lung; 97.8% with HOP-62 NSCLC; 109% in the assay on NCI-H460 lung; 68.5% in the assay on HOP-92 NSCLC. Besides, the growth in the assay with NCI-H522 lung was -58.7% (active); in the assay with A549/ATCC NSCLC, 95.9%; in the assay on 786-0 renal, 84.2%; with COLO 205 colon it was -54.7% (active); with DU-145 prostate, 92.6%; in the assay with K-562 leukemia it was 9.33% (active). The growth was 25.8% with MALME-3M melanoma; 107% in the assay with MDA-MB-231 breast; 14% in the assay with RXF 393 renal; 106% with SF-268 CNS; 95.1% with SF-295 CNS; 84.7% in the assay on SF-539 CNS. Moreover, the growth is 59.3% in the assay with UACC-257 melanoma and 61.8% in the assay with M14 melanoma.

In the case of `Cc1ccc2c(c1)sc1nc(-c3c[nH]c4ccccc34)c(Nc3ccccc3)n12`, the growth was 98.4% with NCI-H23 lung; 98.6% in the assay on NCI-H226 lung; 106% with NCI-H322M lung; 96.1% in the assay on HOP-62 NSCLC; 101% in the assay with NCI-H460 lung; 101% in the assay with HOP-92 NSCLC. In addition, the growth in the assay with NCI-H522 lung is 90.6%; in the assay with A549/ATCC NSCLC, 101%; in the assay with 786-0 renal, 105%; with COLO 205 colon, 107%; with DU-145 prostate it was 108%; in the assay with K-562 leukemia, 94.4%. Moreover, the growth with MALME-3M melanoma was 101%; in the assay on MDA-MB-231 breast it was 93%; in the assay with RXF 393 renal, 111%; in the assay with SF-268 CNS, 101%; in the assay with SF-295 CNS, 100%; with SF-539 CNS, 97.2%. In addition, the growth with UACC-257 melanoma is 105%; with M14 melanoma, 107%.

On to `COc1ccc2cc(-c3nc4ccc(C)cn4c3NCc3ccco3)c(=O)[nH]c2c1`, for which the growth is 70.2% in the assay on NCI-H23 lung; 76.4% in the assay with NCI-H226 lung; 74.1% in the assay with NCI-H322M lung; 90.7% in the assay with HOP-62 NSCLC; 88.9% in the assay on NCI-H460 lung; 20.6% in the assay with HOP-92 NSCLC. The growth in the assay with NCI-H522 lung is 87.3%; in the assay on A549/ATCC NSCLC, 85.2%; with 786-0 renal it was 67.9%; in the assay on COLO 205 colon, 76%; in the assay with DU-145 prostate, 71.7%; in the assay with K-562 leukemia, 74.3%. For the same molecule, the growth in the assay on MALME-3M melanoma is 75.4%; with MDA-MB-231 breast, 49.6%; with RXF 393 renal, 73.4%; in the assay on SF-268 CNS it was 71.6%; in the assay on SF-295 CNS, 74.8%; in the assay with SF-539 CNS it was 65.5%. In addition, the growth was 103% in the assay with UACC-257 melanoma and 86.8% in the assay with M14 melanoma.

Regarding `N=C(N)c1ccc(OCCSCCOc2ccc(C(=N)N)cc2)cc1`, the growth with NCI-H23 lung was 36.2%; in the assay on NCI-H226 lung it was 58.8%; with NCI-H322M lung, 78.3%; in the assay on HOP-62 NSCLC, 72.5%; with NCI-H460 lung, 27.1%; in the assay on HOP-92 NSCLC it was 79.2%. Also, the growth in the assay with A549/ATCC NSCLC was 57.4%; with 786-0 renal, 80.2%; in the assay with COLO 205 colon, 79.5%; in the assay on DU-145 prostate, 71.7%; in the assay on K-562 leukemia it was 54.3%; with MALME-3M melanoma it was 52.2%. Besides, the growth in the assay on MDA-MB-231 breast is 82.1%; with RXF 393 renal it was 105%; in the assay on SF-268 CNS, 74.2%; in the assay with SF-295 CNS it was -33.5% (active); with SF-539 CNS, 76.5%; in the assay with UACC-257 melanoma, 76.2%. In addition, the growth in the assay with M14 melanoma was 75.3%.
